Experimental data reported in PubChem BioAssay (EPA / NIEHS).
Results filed as inconclusive are left out. Activity calls are given as the source filed them. How the source made its calls, unless noted: active means hit-call score of the fitted dose curve at least 0.9, where 1 is the maximum; inactive means score below 0.9.

Legend:
[1] = read-out: Macrophage colony-stimulating factor (MCSF), CSF1 (gene 1435); experiment: BSK_LPS_MCSF: BioMAP Diversity Plus: LPS Assay for Macrophage colony-stimulating factor (MCSF) Biomarker Activity (AID 2283083); conditions: primary human HUVEC with PBMC; actives raise or lower the signal
Summary of the method: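 Human umbilical vein endothelial cells co-cultured with peripheral blood mononuclear cells were exposed to compound for 24 h. M-CSF levels were measured by ELISA, and bidirectional curve fitting used DMSO as the negative control and baseline.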

[2] = read-out: Tissue Factor, F3 (gene 2152); experiment: BSK_LPS_TissueFactor: BioMAP Diversity Plus: LPS Assay for Tissue Factor Biomarker Activity (AID 2283084); conditions: primary human HUVEC with PBMC; actives raise or lower the signal
Summary of the method: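 Human umbilical vein endothelial cells co-cultured with peripheral blood mononuclear cells were dosed and stimulated with LPS. Cell-surface CD142 was quantified by ELISA at 24 h. Activity was fitted bidirectionally against DMSO baseline.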

[3] = read-out: Tumor necrosis factor (Homo sapiens) (UniProt P01375); experiment: BSK_LPS_TNFa: BioMAP Diversity Plus: LPS Assay for Tumour Necrosis Factor alpha (TNFa) Biomarker Activity (AID 2283085); conditions: primary human HUVEC with PBMC; actives raise or lower the signal
Summary of the method: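 Human umbilical vein endothelial cells co-cultured with PBMC and stimulated with LPS. TNFa was measured by ELISA 24 h after chemical dosing, fitted bidirectionally relative to DMSO.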

[4] = read-out: Vascular cell adhesion molecule 1 (VCAM1), VCAM1 (gene 7412); experiment: BSK_LPS_VCAM1: BioMAP Diversity Plus: LPS Assay for Vascular cell adhesion molecule 1 (VCAM1) Biomarker Activity (AID 2283086); conditions: primary human HUVEC with PBMC; actives raise or lower the signal
Summary of the method: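 Human umbilical vein endothelial cells co-cultured with PBMC and stimulated with LPS; VCAM-1 measured by ELISA 24 h after dosing. Bidirectional curve fitting against DMSO baseline; cytotoxicity tracked in parallel by SRB total-protein staining.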

CD38, CD38 (gene 952) = experiment: BSK_SAg_CD38: BioMAP Diversity Plus: SAg Assay for CD38 Biomarker Activity (AID 2283087); conditions: primary human HUVEC with PBMC; actives raise or lower the signal
Summary of the method: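 Human HUVEC plus PBMC co-culture stimulated with superantigen; CD38 measured by ELISA 24 h after chemical dosing. Fluorescence read-out, bidirectional fit against DMSO; cytotoxicity tracked in parallel by SRB and Alamar Blue.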

CD40, CD40 (gene 958) = experiment: BSK_SAg_CD40: BioMAP Diversity Plus: SAg Assay for CD40 Biomarker Activity (AID 2283088); conditions: primary human HUVEC with PBMC; actives raise or lower the signal
Summary of the method: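 Human umbilical vein endothelial cells co-cultured with PBMC; CD40 levels measured by ELISA with fluorescence read-out 24 h after chemical dosing. Gain or loss of signal fitted bidirectionally against DMSO baseline.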

CD69, CD69 (gene 969) = experiment: BSK_SAg_CD69: BioMAP Diversity Plus: SAg Assay for CD69 Biomarker Activity (AID 2283089); conditions: primary human HUVEC with PBMC; actives raise or lower the signal;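 on AC50: cell surface CD69 protein quantified by ELISA with fluorescence detection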
Summary of the method: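 Values derive from bidirectional fitting relative to DMSO vehicle. Cells: umbilical vein endothelium plus peripheral blood mononuclear cells, treated 24 h before fluorescent ELISA for CD69.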

[5] = read-out: Monocyte Chemoattractant Protein-1 (MCP1), CCL2 (gene 6347); experiment: BSK_SAg_MCP1: BioMAP Diversity Plus: SAg Assay for Monocyte Chemoattractant Protein-1 (MCP1) Biomarker Activity (AID 2283090); conditions: primary human HUVEC with PBMC; actives raise or lower the signal
Summary of the method: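 MCP-1 levels in the endothelial–PBMC SAg co-culture were quantified by ELISA at 24 h post-dosing; both increases and decreases versus DMSO scored. Cytotoxicity monitored by SRB total protein in parallel cultures.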

[6] = read-out: E-selectin (Homo sapiens) (UniProt P16581); experiment: BSK_SAg_Eselectin: BioMAP Diversity Plus: SAg Assay for Eselectin Biomarker Activity (AID 2283091); conditions: primary human HUVEC with PBMC; actives raise or lower the signal
Summary of the method: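 HUVEC co-cultured with PBMC, compound dosed then read at 24 h; E-selectin measured by ELISA. Activity fitted bidirectionally against DMSO as negative control and baseline.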

[7] = BSK_SAg_PBMCCytotoxicity: PBMC Cytotoxicity Assessment in the BioMAP Diversity Plus: SAg Assay (AID 2283093); conditions: primary human HUVEC with PBMC;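 further: PBMC viability measured as Alamar Blue reduction fluorescence at 546/580 nm; fitted both ways against DMSO so a hit may be loss or gain of signal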;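 on AC50: PBMC superantigen activated with SEB plus TSST-1 one hour after compound addition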
Summary of the method: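 Human umbilical vein endothelial cells co-cultured with PBMC; PBMC (75,000/well) pre-treated with compound 1 h, then activated with SEB and TSST-1 (20 ng/mL final each) for 90 h. Alamar Blue added 6 h, fluorescence 546/580 nm; bidirectional fit versus DMSO.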

[8] = read-out: Interleukin-8 (IL8), CXCL8 (gene 3576); experiment: BSK_SAg_IL8: BioMAP Diversity Plus: SAg Assay for Interleukin-8 (IL8) Biomarker Activity (AID 2283094); conditions: primary human HUVEC with PBMC; actives raise or lower the signal
Summary of the method: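 Human umbilical vein endothelial cells co-cultured with PBMC, stimulated with superantigen; IL-8 measured by ELISA 24 h after chemical dosing. Bidirectional fitting versus DMSO; SRB staining in parallel cultures tracks cytotoxicity.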

[9] = BSK_SAg_Proliferation: Cell Proliferation Assessment in the BioMAP Diversity Plus: SAg Assay (AID 2283095); conditions: primary human HUVEC with PBMC
Summary of the method: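 Human umbilical vein endothelial cells co-cultured with PBMC; sulforhodamine B total-protein staining (0.1% SRB after 10% TCA fixation, absorbance 560 nm) at 96 h in sub-confluent culture. Fitted bidirectionally against DMSO.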

[10] = BSK_SAg_SRB: Viability Assessment in the BioMAP Diversity Plus: SAg Assay (AID 2283096); conditions: primary human HUVEC with PBMC;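 further: cells read one day after compound addition; hits may be either gain or loss of signal compared with DMSO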
Summary of the method: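 Endothelial/PBMC primary human co-culture; compound 24 h; fix 10% TCA, stain 0.1% SRB, A560; protein content as cytotoxicity proxy; bidirectional curve fit, DMSO = baseline.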

[11] = read-out: Monokine induced gamma interferon (MIG), CXCL9 (gene 4283); experiment: BSK_SAg_MIG: BioMAP Diversity Plus: SAg Assay for Monokine induced gamma interferon (MIG) Biomarker Activity (AID 2283092); conditions: primary human HUVEC with PBMC; actives raise or lower the signal
Summary of the method: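 Values reflect bidirectional fitting of ELISA-measured MIG against DMSO vehicle, taken 24 h after dosing of a co-culture of human umbilical vein endothelial cells and peripheral blood mononuclear cells.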

[12] = target: human CYP2B6, CYP2B6 (gene 1555) (UniProt P20813); experiment: NVS_ADME_hCYP2B6: NovaScreen (NVS) CYP450-related Enzyme Activity (ADME) Assay for human CYP2B6 (AID 2283101; active means hit-call score of the fitted dose curve at least 0.9, where 1 is the maximum)
Chain of human CYP2B6, CYP2B6 (gene 1555) (P20813 whole entry, looked up): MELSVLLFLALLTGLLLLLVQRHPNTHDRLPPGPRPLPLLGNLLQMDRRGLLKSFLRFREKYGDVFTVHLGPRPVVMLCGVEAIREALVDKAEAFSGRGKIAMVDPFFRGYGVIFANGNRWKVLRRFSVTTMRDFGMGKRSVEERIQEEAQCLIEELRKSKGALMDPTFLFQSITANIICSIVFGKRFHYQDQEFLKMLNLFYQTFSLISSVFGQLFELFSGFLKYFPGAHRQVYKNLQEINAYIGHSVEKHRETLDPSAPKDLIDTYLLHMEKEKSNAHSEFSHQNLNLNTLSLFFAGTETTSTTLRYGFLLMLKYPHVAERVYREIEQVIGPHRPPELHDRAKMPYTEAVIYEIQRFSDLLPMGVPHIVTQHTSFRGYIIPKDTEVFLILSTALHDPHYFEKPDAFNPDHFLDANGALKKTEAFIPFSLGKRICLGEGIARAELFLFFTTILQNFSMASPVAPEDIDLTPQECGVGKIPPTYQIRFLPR
Summary of the method: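 Compounds were first screened in duplicate at 10 uM against recombinant enzyme, with the fluorescent product measured after 1 hour. Active compounds were retested over a concentration series. Loss of fluorescence versus acetonitrile control was scored as reduced enzyme activity.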

[13] = target: human CYP1A2, CYP1A2 (gene 1544) (UniProt P05177); experiment: NVS_ADME_hCYP1A2: NovaScreen (NVS) CYP450-related Enzyme Activity (ADME) Assay for human CYP1A2 (AID 2283102; active means hit-call score of the fitted dose curve at least 0.9, where 1 is the maximum;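 on AC50: potency for inhibition since loss of fluorescence marks reduced CYP1A2 activity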)
Chain of human CYP1A2, CYP1A2 (gene 1544) (P05177 whole entry, looked up): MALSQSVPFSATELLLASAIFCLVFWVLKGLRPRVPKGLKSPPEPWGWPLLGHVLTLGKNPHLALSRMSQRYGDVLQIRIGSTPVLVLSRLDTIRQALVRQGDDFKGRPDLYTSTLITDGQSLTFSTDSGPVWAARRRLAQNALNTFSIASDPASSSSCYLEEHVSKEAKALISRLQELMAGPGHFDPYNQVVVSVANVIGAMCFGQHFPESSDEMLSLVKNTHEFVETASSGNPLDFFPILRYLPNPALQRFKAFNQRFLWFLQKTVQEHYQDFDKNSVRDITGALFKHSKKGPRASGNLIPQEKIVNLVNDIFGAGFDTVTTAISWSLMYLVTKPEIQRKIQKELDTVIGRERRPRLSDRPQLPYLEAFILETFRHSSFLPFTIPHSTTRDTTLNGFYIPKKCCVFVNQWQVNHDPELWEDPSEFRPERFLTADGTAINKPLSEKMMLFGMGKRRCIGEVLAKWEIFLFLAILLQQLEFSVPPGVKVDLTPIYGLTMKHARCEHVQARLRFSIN
Summary of the method: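 Cell-free recombinant human CYP1A2 expressed in insect cells, with fluorogenic substrate; fluorescence intensity read 0.5 h after dosing. Loss of signal relative to acetonitrile baseline scored. Primary screen in duplicate at 10 uM; actives retested in concentration series.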

[14] = target: human CYP2A6, CYP2A6 (gene 1548) (UniProt P11509); experiment: NVS_ADME_hCYP2A6: NovaScreen (NVS) CYP450-related Enzyme Activity (ADME) Assay for human CYP2A6 (AID 2283099; active means hit-call score of the fitted dose curve at least 0.9, where 1 is the maximum)
Chain of human CYP2A6, CYP2A6 (gene 1548) (P11509 whole entry, looked up): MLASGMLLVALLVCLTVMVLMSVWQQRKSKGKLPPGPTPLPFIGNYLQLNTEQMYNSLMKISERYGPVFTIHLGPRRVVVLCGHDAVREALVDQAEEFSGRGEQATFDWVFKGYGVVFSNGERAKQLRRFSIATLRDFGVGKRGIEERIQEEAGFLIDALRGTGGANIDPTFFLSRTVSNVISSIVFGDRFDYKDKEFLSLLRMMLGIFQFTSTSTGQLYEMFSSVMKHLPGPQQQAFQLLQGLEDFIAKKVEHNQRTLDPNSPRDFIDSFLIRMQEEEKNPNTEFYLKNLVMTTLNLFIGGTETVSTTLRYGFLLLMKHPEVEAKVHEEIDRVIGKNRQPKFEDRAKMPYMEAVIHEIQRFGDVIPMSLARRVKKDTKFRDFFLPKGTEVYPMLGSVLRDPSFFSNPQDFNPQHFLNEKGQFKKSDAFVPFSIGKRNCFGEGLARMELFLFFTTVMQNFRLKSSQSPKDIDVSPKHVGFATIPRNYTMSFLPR
Summary of the method: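 Cell-free fluorescence readout of recombinant human CYP2A6 expressed in insect cells, read 0.5 h after dosing; loss of signal versus acetonitrile negative control. Primary screen in duplicate at 10 uM; actives re-run in concentration-response up to 20 uM.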

Measured: AC50

Chain of Tumor necrosis factor (Homo sapiens) (P01375 whole entry, looked up): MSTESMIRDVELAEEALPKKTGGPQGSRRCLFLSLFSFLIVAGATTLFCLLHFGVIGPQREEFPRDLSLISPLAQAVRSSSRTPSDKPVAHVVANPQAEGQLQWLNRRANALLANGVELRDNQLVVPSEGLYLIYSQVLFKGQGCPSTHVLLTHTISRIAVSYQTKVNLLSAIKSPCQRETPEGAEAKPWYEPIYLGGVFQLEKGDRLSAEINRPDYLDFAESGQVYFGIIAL
Chain of E-selectin (Homo sapiens) (P16581 whole entry, looked up): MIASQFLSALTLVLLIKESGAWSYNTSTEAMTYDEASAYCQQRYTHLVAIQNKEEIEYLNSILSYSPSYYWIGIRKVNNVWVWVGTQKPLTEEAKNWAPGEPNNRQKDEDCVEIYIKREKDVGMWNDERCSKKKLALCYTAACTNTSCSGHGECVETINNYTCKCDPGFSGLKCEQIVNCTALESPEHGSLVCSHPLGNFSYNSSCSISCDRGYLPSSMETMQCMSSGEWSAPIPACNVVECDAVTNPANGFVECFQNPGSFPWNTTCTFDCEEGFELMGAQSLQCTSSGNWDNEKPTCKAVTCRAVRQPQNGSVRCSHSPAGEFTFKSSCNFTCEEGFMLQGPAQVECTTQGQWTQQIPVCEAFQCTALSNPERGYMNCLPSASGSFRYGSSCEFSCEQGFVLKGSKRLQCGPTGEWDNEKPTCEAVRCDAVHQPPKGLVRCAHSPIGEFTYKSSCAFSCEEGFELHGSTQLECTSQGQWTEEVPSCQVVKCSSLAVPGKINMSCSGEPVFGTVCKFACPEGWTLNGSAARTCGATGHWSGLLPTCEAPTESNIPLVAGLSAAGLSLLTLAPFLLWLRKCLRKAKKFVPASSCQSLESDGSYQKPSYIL

Cc1ccccc1Cl
not listed: [11] | [12] | [13] | [14]
inactive: all other assays above

CN[C@H]1CC[C@@H](c2ccc(Cl)c(Cl)c2)c2ccc(S(N)(=O)=O)cc21
active: [1] 30.1 µM | [2] 32.2 µM | [3] 23.3 µM | [4] 20 µM | CD38, CD38 (gene 952) 27.7 µM | CD40, CD40 (gene 958) 29.3 µM | CD69, CD69 (gene 969) 26.1 µM | [5] 25.2 µM | [6] 20 µM | [7] 20.5 µM | [8] 13.8 µM | [9] 12.4 µM | [10] 28.8 µM

Oc1ccc2c(c1)OC[C@@H](N1CCC(O)(c3ccc(F)cc3)CC1)[C@H]2O
active: [12] 6.22 µM
not listed: [14]
inactive: all other assays above

CCCCCCCCCCCCCCCCCC(=O)O
active: [3] 4.09 µM | CD40, CD40 (gene 958) 25.8 µM | [7] 26.7 µM | [9] 24.1 µM
not listed: [11] | [12] | [13] | [14]
inactive: all other assays above

CC(CO)OC(C)CO (centres undefined) (tested in a mixture with another compound)
not listed: [11] | [12] | [13] | [14]
inactive: all other assays above

CCOC(=O)CCC(=O)OCC
not listed: [14]
inactive: all other assays above

CN1CCCC1=O
not listed: [11] | [12] | [13] | [14]
inactive: all other assays above

COc1ccc2c(c1)c(CC(=O)O)c(C)n2C(=O)c1ccc(Cl)cc1
not listed: [13] | [14]
inactive: all other assays above

O=C(O)CCCCC(=O)O
not listed: [11] | [12] | [13] | [14]
inactive: all other assays above

C=CCOC(=O)c1ccccc1C(=O)OCC=C
active: [12] 7.79 µM | [13] 3.03 µM
not listed: [14]
inactive: all other assays above

O=C(O)Cc1ccccc1Nc1c(Cl)cccc1Cl
active: [1] 16.6 µM | [3] 20 µM | [9] 15.6 µM
not listed: [11] | [12] | [14]
inactive: all other assays above

Cc1ccc(C)c(O)c1C
not listed: [12] | [13]
inactive: all other assays above

Cc1ccc(C(C)C)c(O)c1
not listed: [12] | [13] | [14]
inactive: all other assays above

Nc1ccc2c(c1)C(=O)c1ccccc1C2=O
active: [3] 5.74 µM | [13] 4.65 µM
not listed: [11]
inactive: all other assays above

NC(=O)Cn1c(=O)cc(CCN2CCN(c3nccc4sccc34)CC2)c2ccc(F)cc21
not listed: [11] | [12] | [13] | [14]
inactive: all other assays above

CNCc1cc(F)ccc1Oc1ccc(Cl)c(Cl)c1
inactive: [1] | [2] | [4] | [10]
active: [3] 0.461 µM | CD38, CD38 (gene 952) 28.5 µM | CD40, CD40 (gene 958) 36.5 µM | CD69, CD69 (gene 969) 26.3 µM | [5] 26.4 µM | [6] 20 µM | [7] 25.7 µM | [8] 20 µM | [9] 26.1 µM

Nc1ccccc1N
active: [1] 3.97 µM | [4] 11.2 µM
not listed: [11] | [12] | [13] | [14]
inactive: all other assays above

CC1=C(/C=C/C(C)=C/C=C/C(C)=C/CO)C(C)(C)CCC1
active: [1] 8.45 µM | [3] 5.39 µM | [4] 30.5 µM | CD38, CD38 (gene 952) 32.7 µM | CD40, CD40 (gene 958) 26.4 µM | CD69, CD69 (gene 969) 20.9 µM | [5] 20.9 µM | [6] 12.8 µM | [9] 26.1 µM
inactive: [2] | [11] | [7] | [8] | [10] | [14]
